The record followed here is PubChem BioAssay (Tox21).

Structures are written as SMILES. Where “and” joins values, the source holds several entries; their conditions need not be identical. Identical values can stand only once. Records with an inconclusive call do not appear. Some structures have more than one record in an assay (separate samples or runs), and their calls can disagree. Calls of active or inactive are those of the source. Unless noted, calls come from the whole dose curve; as a rule, active = well fitted curve in the direction sought with a large enough effect in the repeat runs; inconclusive = weak or mixed curves; inactive = no such curve, though single readings can be large; an effect the other way counts as inactive or inconclusive.

A short description of assay [1]: qHTS assay to identify small molecule antagonists of the glucocorticoid receptor (GR) signaling pathway - cell viability counter screen (AID 720693). Note: nearly all actives have a fitted effect of over 55% in size.
The nature of assay [2]: qHTS assay for identifying genotoxic compounds that show differential cytotoxicity against isogenic chicken DT40 cell lines with known DNA damage response pathways - wild type cell line (AID 743012). Note: nearly all actives have a fitted effect of over 60% in size. Note: potency is the fitted concentration of half-maximal effect. A digest of the protocol: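 CellTiter-Glo luminescence readout of viability in wild type DT40 cells after 40 h compound exposure at 37 C/5% CO2; 300 cells/well; reagent incubated 30 min at room temperature before reading.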
(In general: Quantitative high-throughput screening tests each substance at several concentrations.)

Assay [3] in a line: qHTS assay for identifying genotoxic compounds that show differential cytotoxicity against isogenic chicken DT40 cell lines with known DNA damage response pathways - Rev3 mutant cell line (AID 743014). Note: nearly all actives have a fitted effect of over 55% in size. Note: potency is the fitted concentration of half-maximal effect.
The nature of assay [4]: qHTS assay for identifying genotoxic compounds that show differential cytotoxicity against isogenic chicken DT40 cell lines with known DNA damage response pathways - Rad54/Ku70 mutant cell line (AID 743015). Note: nearly all actives have a fitted effect of over 60% in size. Note: potency is the fitted concentration of half-maximal effect.
Assay [5] is described as follows: qHTS assay to identify small molecule antagonists of the androgen receptor (AR) signaling pathway - cell viability counter screen (AID 743033; note: nearly all actives have a fitted effect of over 45% in size; note: potency is the fitted concentration of half-maximal effect).
Assay [6] is described as follows: qHTS assay to identify small molecule antagonists of the thyroid receptor (TR) signaling pathway - cell viability counter screen (AID 743064). Note: nearly all actives have a fitted effect of over 50% in size. Note: potency is the fitted concentration of half-maximal effect. In short, it runs like this: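 Plate GH3.TRE-Luc cells; incubate 4 h at 37 °C; add compound, then T3 to 1 nM final; incubate 23.5 h; add CellTiter-Fluor; incubate 30 min at 37 °C, 5% CO2; read fluorescence.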
Assay [7] in a line: qHTS assay to identify small molecule antagonists of the thyroid receptor (TR) signaling pathway (AID 743065). Note: nearly all actives have a fitted effect of over 55% in size. Note: potency is the fitted concentration of half-maximal effect. A digest of the protocol: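 GH3.TRE-Luc rat pituitary cells (two TREs driving luciferase) were dosed with compound, then stimulated with 1 nM T3 (final) for 23.5 h at 37 C. ONE-Glo luminescence was the read-out, with CellTiter-Fluor fluorescence as the cytotoxicity counter-screen.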

Assay [8] deals with thyroid hormone receptor (rat, GH3 cells). Put plainly: qHTS assay to identify small molecule agonists of the thyroid receptor (TR) signaling pathway (AID 743066; calls by dose curve; note: potency is the fitted concentration of half-maximal effect).
Assay [9] is described as follows: qHTS assay to identify small molecule antagonists of the estrogen receptor alpha (ER-alpha) signaling pathway - cell viability counter screen (AID 743074; calls by dose curve;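 note: HEK293 cells carrying ER-alpha-UAS-bla reporter stimulated with 17beta-estradiol; nearly all actives have a fitted effect of over 45% in size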).
Assay [10] is described as follows: qHTS assay to identify small molecule antagonists of the estrogen receptor alpha (ER-alpha) signaling pathway using the BG1 cell line - cell viability counter screen (AID 743081).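 Note: compound given together with 17beta-estradiol as the ER stimulus; nearly all actives have a fitted effect of over 45% in size.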 Note: potency is the fitted concentration of half-maximal effect.
In assay [11] the target is Aromatase (Homo sapiens) (UniProt P11511). Put plainly: qHTS assay to identify aromatase inhibitors (AID 743083). Note: nearly all actives have a fitted effect of over 55% in size. Note: potency is the fitted concentration of half-maximal effect.
Aromatase (Homo sapiens), sequence (P11511 whole entry, looked up): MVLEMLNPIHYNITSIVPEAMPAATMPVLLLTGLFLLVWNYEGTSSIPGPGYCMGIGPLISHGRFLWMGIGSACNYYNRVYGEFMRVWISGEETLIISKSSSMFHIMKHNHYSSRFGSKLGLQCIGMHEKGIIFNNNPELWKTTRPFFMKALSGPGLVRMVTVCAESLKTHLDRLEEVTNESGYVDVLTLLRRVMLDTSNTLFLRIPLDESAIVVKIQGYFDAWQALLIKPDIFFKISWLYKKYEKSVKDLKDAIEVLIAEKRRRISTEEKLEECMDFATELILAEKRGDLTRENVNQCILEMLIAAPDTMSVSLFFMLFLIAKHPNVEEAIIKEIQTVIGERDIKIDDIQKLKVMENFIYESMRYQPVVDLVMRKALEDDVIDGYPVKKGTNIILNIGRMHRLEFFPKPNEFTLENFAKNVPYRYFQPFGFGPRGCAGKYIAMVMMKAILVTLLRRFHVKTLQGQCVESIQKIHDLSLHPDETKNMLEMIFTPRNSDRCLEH
Assay [12] is described as follows: qHTS assay to identify small molecule antagonists of the androgen receptor (AR) signaling pathway using the MDA cell line - cell viability counter screen (AID 743041; note: nearly all actives have a fitted effect of over 45% in size). A digest of the protocol: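 Cytotoxicity counter screen: MDA-kb2 AR-luc cells, compound + R1881, 16 h, 37C, 0% CO2; CellTiter-Fluor added at 15.5 h, fluorescence read after 30 min.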
The target in assay [13] is Estrogen receptor (Homo sapiens) (UniProt P03372). Put plainly: qHTS assay to identify small molecule agonists of the estrogen receptor alpha (ER-alpha) signaling pathway (AID 743075; calls by dose curve;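 note: HEK293 GripTite cells with ER-alpha and UAS-driven beta-lactamase reporter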).
Estrogen receptor (Homo sapiens), sequence (P03372 whole entry, looked up): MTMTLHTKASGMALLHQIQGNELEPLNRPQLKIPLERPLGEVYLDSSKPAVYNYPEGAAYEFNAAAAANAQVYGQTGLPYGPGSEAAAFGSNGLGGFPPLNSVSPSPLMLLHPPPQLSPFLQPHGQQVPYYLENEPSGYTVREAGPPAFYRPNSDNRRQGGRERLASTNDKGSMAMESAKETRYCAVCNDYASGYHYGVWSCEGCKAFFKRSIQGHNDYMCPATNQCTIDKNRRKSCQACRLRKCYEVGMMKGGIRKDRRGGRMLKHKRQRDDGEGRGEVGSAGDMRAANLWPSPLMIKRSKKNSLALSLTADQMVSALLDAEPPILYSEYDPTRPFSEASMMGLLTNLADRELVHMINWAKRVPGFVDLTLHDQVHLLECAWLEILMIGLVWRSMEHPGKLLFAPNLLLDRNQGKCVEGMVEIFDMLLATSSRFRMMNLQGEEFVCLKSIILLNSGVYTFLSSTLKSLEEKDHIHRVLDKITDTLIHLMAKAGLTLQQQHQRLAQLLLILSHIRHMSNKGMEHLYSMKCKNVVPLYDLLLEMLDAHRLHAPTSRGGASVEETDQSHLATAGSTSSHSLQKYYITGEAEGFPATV
The target is the same in assay [14]. Put plainly: qHTS assay to identify small molecule agonists of the estrogen receptor alpha (ER-alpha) signaling pathway using the BG1 cell line (AID 743079). Note: nearly all actives have a fitted effect of over 20% in size. Note: potency is the fitted concentration of half-maximal effect.
The nature of assay [15]: qHTS assay to identify small molecule antagonists of the estrogen receptor alpha (ER-alpha) signaling pathway using the BG1 cell line (AID 743080; calls by dose curve;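 note: BG1 cells stimulated with 17beta-estradiol alongside compound; nearly all actives have a fitted effect of over 25% in size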; note: potency is the fitted concentration of half-maximal effect). In short, it runs like this:
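Seeding, 24 h rest, compound transfer from DMSO, 17beta-estradiol addition, 21.5 h incubation, CellTiter-Fluor (30 min, 37 C), then ONE-Glo (30 min, room temperature): this sequence was run on BG1-Luc-4E2 reporter cells.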

Assay [16] has as its target Estrogen receptor (Homo sapiens) (UniProt P03372). Put plainly: qHTS assay to identify small molecule antagonists of the estrogen receptor alpha (ER-alpha) signaling pathway (AID 743069; active = well fitted curve in the direction sought with a large enough effect in the signal ratio in the repeat runs, not every such curve was filed as active; the % refers to the signal ratio). A digest of the protocol:
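Beta-lactamase FRET fluorescence is read after 2 hr at room temperature with LiveBLAzer B/G substrate. Before that, ER-alpha-bla HEK293 cells sit 4 hr after plating, then receive compound plus 17beta-estradiol and incubate 18 hr at 37C.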

The target of assay [17] is Androgen receptor (Homo sapiens) (UniProt P10275). Put plainly: qHTS assay to identify small molecule agonists of the androgen receptor (AR) signaling pathway using the MDA cell line (AID 743040; note: nearly all actives have a fitted effect of over 20% in size). Particulars: MDA-kb2 AR-luc cells, MMTV luciferase, 16 h; activity change: at 70.3 µM (top of the series), stronger effect = higher value. A digest of the protocol:
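Luciferase read-out, ONE-Glo, 30 min RT. Cells: MDA-kb2 AR-luc, MMTV promoter with AR and GR response elements. Compound exposure 16 h, 37C, 0% CO2, after 5 h pre-incubation. qHTS agonist mode.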

Assay [18] shares this target. Put plainly: qHTS assay to identify small molecule antagonists of the androgen receptor (AR) signaling pathway using the MDA cell line (AID 743042; note: nearly all actives have a fitted effect of over 55% in size; note: potency is the fitted concentration of half-maximal effect). In short, it runs like this: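 MDA-kb2 breast carcinoma cells carrying MMTV-luciferase (AR/GR responsive) were co-treated with compounds and the agonist R1881 for 16 h at 37C. Inhibition read as ONE-Glo luminescence; CellTiter-Fluor fluorescence measured in parallel for cytotoxicity.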

Assay [19] shares this target. Put plainly: qHTS assay to identify small molecule antagonists of the androgen receptor (AR) signaling pathway (AID 743035; active = well fitted inhibition curve with a large enough effect in the signal ratio in the repeat runs, not every such curve was filed as active; the % refers to the signal ratio). In short, it runs like this: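 AR-bla HEK293 reporter cells; 4 h settle at 37C/5% CO2; compound + R1881 agonist, 16 h at 37C; LiveBLAzer B/G FRET substrate 2 h RT; fluorescence intensity read. qHTS format.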
For assay [20] the target is unchanged. Put plainly: qHTS assay to identify small molecule agonists of the androgen receptor (AR) signaling pathway (AID 743036; active = well fitted activation curve with a large enough effect in the signal ratio in the repeat runs, with a control signal flat, not every such curve was filed as active; the % refers to the signal ratio). A digest of the protocol:
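Reporter line: GeneBLAzer AR-UAS-bla-GripTite (HEK293). Steps: plate cells, 4 h rest, add compounds, 16 h at 37C, add LiveBLAzer B/G substrate, 2 h at RT, read fluorescence.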

Androgen receptor (Homo sapiens), sequence (P10275 whole entry, looked up): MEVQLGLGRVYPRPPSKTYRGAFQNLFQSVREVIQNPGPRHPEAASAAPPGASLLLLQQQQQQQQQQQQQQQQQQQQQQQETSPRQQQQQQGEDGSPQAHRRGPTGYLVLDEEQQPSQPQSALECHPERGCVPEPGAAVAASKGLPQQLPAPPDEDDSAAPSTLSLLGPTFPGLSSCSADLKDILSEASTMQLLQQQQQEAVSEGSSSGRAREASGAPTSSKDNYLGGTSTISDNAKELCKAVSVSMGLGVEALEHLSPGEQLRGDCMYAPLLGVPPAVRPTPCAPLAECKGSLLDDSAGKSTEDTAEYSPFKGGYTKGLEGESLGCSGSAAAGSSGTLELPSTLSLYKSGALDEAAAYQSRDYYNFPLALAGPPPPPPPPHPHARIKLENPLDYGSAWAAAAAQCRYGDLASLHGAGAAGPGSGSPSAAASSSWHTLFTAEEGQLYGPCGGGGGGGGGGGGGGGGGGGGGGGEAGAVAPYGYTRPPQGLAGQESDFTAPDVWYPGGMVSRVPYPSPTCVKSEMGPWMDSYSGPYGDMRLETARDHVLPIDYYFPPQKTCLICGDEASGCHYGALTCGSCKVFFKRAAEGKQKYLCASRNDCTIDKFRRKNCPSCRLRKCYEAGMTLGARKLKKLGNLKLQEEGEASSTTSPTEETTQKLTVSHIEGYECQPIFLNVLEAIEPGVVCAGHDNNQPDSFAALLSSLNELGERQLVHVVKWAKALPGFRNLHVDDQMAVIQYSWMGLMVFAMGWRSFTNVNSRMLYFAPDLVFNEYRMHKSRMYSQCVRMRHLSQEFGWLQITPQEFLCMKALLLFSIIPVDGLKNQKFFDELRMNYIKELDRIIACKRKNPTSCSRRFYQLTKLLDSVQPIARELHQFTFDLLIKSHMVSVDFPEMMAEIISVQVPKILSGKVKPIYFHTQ

Take `CCOC(=S)S`: the Potency entry in assay [1], in [6], in [8], in assay [9] and in assay [10] was “inactive” in each case. For the same compound, the Potency in assay [2] is 24.3 µM (active) and 16.3 µM (active); in [3], 21.7 µM (active) and 16.3 µM (active); in assay [4], 24.3 µM (active) and 16.3 µM (active); in assay [5] it was 13.8 µM (active) and 8.26 µM (active); in assay [7], 51.7 µM (active); in assay [11], 68.6 µM (active) and 58 µM (active).
For the compound `O=[N+]([O-])c1cccc2ccccc12`, the Potency result in assay [1], in assay [2], in assay [3], in [4], in assay [5] and in assay [12] was “inactive” each time. For the same compound, the Potency result in [6], in assay [7], in assay [8], in assay [9], in assay [13] and in assay [14] was “inactive” in each case. The Potency entry in assay [15], in [10] and in assay [11] was “inactive” throughout.
As to `Cc1cccc(N)c1N`, the Potency result in assay [1], in [5], in [12], in assay [6], in assay [7] and in assay [8] was “inactive” throughout. Also, the Potency entry in assay [9], in assay [10] and in assay [11] was “inactive” each time. The Potency entry in [2] was “inactive and 19.3 µM (active)”; in assay [3], 19.3 µM (active); in assay [4], 21.7 µM (active).
On to `O=C(NC(=O)c1c(F)cccc1F)Nc1ccc(Cl)cc1`, for which the Potency result in [1], in [2], in assay [3], in assay [4], in assay [5] and in [12] was “inactive” throughout. Moreover, the Potency entry in assay [6], in assay [7], in [8], in assay [16], in [9] and in assay [13] was “inactive” each time. The Potency entry in [10] and in assay [11] was “inactive” throughout. For the same compound, the Potency result in assay [14] was “inactive and 2.43 µM (active)”.
As for `O=[N+]([O-])c1ccc(O)c([N+](=O)[O-])c1`, the Potency entry in assay [1], in assay [2], in assay [3], in assay [5], in assay [17] and in [8] was “inactive” throughout. In addition, the Potency entry in assay [13] and in assay [11] was “inactive” in each case. In addition, the Potency in assay [4] is 54.5 µM (active); in [18] it was 61.1 µM (active); in assay [6] it was 61.1 µM (active); in assay [10], 30.8 µM (active) and 30.6 µM (active).
As for `C=CCc1ccc(OC)cc1`, the Potency entry in [1], in assay [2], in assay [4], in [5], in [12] and in assay [6] was “inactive” each time. Further, the Potency entry in assay [7], in assay [8], in [9], in [10] and in assay [11] was “inactive” in each case. The Potency in assay [3] was 26.5 µM (active).
With `O=C(O)C(F)(F)C(F)(F)C(F)(F)C(F)(F)C(F)(F)C(F)(F)C(F)(F)F`, the Potency entry in assay [1], in assay [2], in assay [3], in [4], in [5] and in [12] was “inactive” in each case. Moreover, the Potency entry in assay [6], in assay [7], in assay [8], in assay [9], in assay [10] and in assay [11] was “inactive” each time.
Take `Nc1ccc(-c2ccccc2)cc1`: the Potency entry in [1], in [5], in assay [12], in assay [6], in [7] and in assay [8] was “inactive” throughout. The Potency result in [9], in assay [13], in assay [10] and in assay [11] was “inactive” throughout. In addition, the Potency result in [2] was “inactive and 54.5 µM (active)”; in assay [3], “inactive and 54.5 µM (active)”; in assay [4], “inactive and 30.6 µM (active)”; in assay [14], 25 nM (active) and 10.9 µM (active).
For the compound `Brc1ccc(Oc2cc(Br)c(Br)cc2Br)c(Br)c1`, the Potency entry in assay [1], in assay [2], in assay [3], in assay [4], in assay [5] and in assay [8] was “inactive” throughout. Further, the Potency result in [9], in assay [13], in assay [15], in assay [10] and in assay [11] was “inactive” each time. For the same compound, the Potency in assay [6] is 48.9 µM (active); in assay [14], “inactive and 61.6 µM (active)”.
As for `CCOc1cc(Oc2ccc(C(F)(F)F)cc2Cl)ccc1[N+](=O)[O-]`, the Potency entry in assay [1], in assay [3], in assay [5], in [12], in assay [8] and in [16] was “inactive” each time. Also, the Potency entry in [9], in assay [13], in assay [10] and in assay [11] was “inactive” in each case. Moreover, the Potency in [2] is 54.5 µM (active); in assay [4] it was 54.5 µM (active); in [15] it was 31 µM (active).
On to `CCCCCCCCOC(=O)c1ccccc1C(=O)OCCCCCCCC`, for which the Potency result in assay [1], in assay [2], in assay [3], in assay [4], in assay [5] and in assay [19] was “inactive” throughout. In addition, the Potency result in assay [20], in assay [17], in assay [18], in assay [6], in assay [7] and in assay [8] was “inactive” throughout. The Potency entry in assay [9], in assay [13], in assay [14], in assay [15], in [10] and in assay [11] was “inactive” in each case.
For the compound `Nc1ccc(Cl)c(Cl)c1`, the Potency entry in assay [1], in assay [2], in [3], in [4], in [12] and in assay [6] was “inactive” in each case. Besides, the Potency result in [7], in assay [8], in assay [9], in assay [10] and in assay [11] was “inactive” throughout.
As for `NNC(=S)NN`, the Potency entry in assay [1], in assay [12], in assay [6], in [7], in assay [9] and in assay [13] was “inactive” throughout. Besides, the Potency entry in assay [14], in assay [15], in assay [10] and in [11] was “inactive” throughout. The Potency was 61.1 µM (active) in assay [2]; 54.5 µM (active) in assay [3]; 43.3 µM (active) in [4]; “inactive and 61.1 µM (active)” in [8].
For the compound `CC(C)N(C(=O)SCC(Cl)=C(Cl)Cl)C(C)C`, the Potency result in [1], in assay [12], in assay [8], in assay [9] and in assay [10] was “inactive” each time. Further, the Potency in assay [2] is 61.1 µM (active); in assay [3] it was “inactive and 54.5 µM (active)”; in assay [4], “inactive and 30.6 µM (active)”; in assay [6], 47.9 µM (active); in assay [7] it was 53.8 µM (active) and 61.1 µM (active).
